# Unmarked numbers belong to inactive results. Results filed as inconclusive are left out. Where a call stands in place of a potency, no number is given. Activity calls are given as the source filed them. Unless noted, calls come from the whole dose curve; as a rule, active = well fitted curve in the direction sought with a large enough effect; inconclusive = small, poorly fitted or top-dose-only effect, or another doubt; inactive = no such curve, though single readings can be large; an effect the other way counts as inactive or inconclusive.
# Tests used:
# [1] = molecular target: Cytochrome P450 1A2 (Homo sapiens) (UniProt P05177); assay: p450-cyp1a2 (AID 410; calls by dose curve; note: potency is the fitted concentration of half-maximal effect)
# Cytochrome P450 1A2 (Homo sapiens), sequence (P05177 whole entry, looked up): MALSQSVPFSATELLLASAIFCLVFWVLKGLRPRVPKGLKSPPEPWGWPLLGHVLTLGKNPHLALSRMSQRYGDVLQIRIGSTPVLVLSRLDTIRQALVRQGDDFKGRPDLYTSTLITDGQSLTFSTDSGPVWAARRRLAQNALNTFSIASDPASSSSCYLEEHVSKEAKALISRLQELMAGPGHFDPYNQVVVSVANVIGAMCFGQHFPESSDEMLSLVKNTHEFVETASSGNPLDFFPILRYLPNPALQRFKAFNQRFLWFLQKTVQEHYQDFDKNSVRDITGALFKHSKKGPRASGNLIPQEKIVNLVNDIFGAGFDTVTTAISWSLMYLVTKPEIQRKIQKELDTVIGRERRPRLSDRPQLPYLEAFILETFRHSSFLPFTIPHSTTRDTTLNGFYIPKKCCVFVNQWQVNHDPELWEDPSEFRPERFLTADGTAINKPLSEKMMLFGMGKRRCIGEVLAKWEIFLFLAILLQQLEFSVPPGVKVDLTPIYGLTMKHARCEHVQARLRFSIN
# Procedure, shortened: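 20nM CYP1A2, 100uM Luciferin-ME (=Km), 100mM KPO4; cpd 10 min RT; +NADPH regen, 60 min RT; stop/detect 20 min; luminescence. Normalized to furafylline 57 uM = full inhibition.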
# [2] = molecular target: Glucocorticoid receptor (Homo sapiens) (UniProt P04150); assay: GR-EFC Redistribution (AID 451; calls by dose curve; note: potency is the fitted concentration of half-maximal effect); settings: CHO-K1 GR-EFC translocation, beta-gal luminescence, 2 h
# Glucocorticoid receptor (Homo sapiens), sequence (P04150 whole entry, looked up, the tested form may be a part): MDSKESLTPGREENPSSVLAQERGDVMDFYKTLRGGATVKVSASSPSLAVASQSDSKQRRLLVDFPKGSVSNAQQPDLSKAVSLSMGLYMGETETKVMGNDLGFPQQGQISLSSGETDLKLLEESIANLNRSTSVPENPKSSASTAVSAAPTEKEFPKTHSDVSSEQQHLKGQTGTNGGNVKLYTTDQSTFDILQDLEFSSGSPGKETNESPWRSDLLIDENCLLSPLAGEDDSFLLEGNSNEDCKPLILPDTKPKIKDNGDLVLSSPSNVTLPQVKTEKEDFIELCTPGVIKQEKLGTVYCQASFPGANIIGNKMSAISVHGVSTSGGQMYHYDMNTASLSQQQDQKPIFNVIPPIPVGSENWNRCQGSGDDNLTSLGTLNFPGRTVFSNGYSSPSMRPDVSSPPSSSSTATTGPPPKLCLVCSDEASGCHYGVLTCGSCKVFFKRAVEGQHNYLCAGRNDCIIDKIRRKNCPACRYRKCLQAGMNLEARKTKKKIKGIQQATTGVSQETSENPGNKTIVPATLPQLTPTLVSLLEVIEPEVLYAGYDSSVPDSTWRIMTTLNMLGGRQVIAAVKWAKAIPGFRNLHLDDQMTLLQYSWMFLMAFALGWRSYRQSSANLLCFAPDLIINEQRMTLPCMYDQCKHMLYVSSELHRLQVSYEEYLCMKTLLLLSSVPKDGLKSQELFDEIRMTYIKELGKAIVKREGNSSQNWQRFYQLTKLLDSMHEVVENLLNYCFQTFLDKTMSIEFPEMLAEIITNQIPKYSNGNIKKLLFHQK
# Procedure, shortened: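 Translocation of GR-ED fusion to nuclear EA restores b-gal, read by luminescence after 1 h room-temperature detection. Engineered CHO-K1 biosensor cells, 1,000/well, exposed 2 h at 37 C to titrations up to 46 uM final.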
# [3] = molecular target: Mitogen-activated protein kinase 10 (Mus musculus) (UniProt Q61831); assay: JNK3 AlphaScreen Assay (AID 530; active = well fitted curve in either direction with a large enough effect, not every such curve was filed as active;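 note: kinase came from lysate of stimulated human HepG2 cells; signal reports phosphorylation of biotinylated GST-cJun 1-79 at Ser73 with 10 µM ATP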)
# Procedure, shortened: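 Kinase buffer: 20 mM Tris-HCl pH 7.6, 10 mM MgCl2, 1 mM DTT, 0.1 mM Na3VO4, 0.01% Tween-20; ATP 10 uM. Substrate biotin-GST-cJun(1-79), enzyme from activated HepG2 lysates. Detection by Ser73 phospho-antibody AlphaScreen.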
# [4] = molecular target: Cytochrome P450 2C9 (Homo sapiens) (UniProt P11712); assay: qHTS Assay for Inhibitors and Substrates of Cytochrome P450 2C9 (AID 883); note: potency is the fitted concentration of half-maximal effect; nearly all actives have a fitted effect of over 60% in size
# Cytochrome P450 2C9 (Homo sapiens), sequence (P11712 whole entry, looked up): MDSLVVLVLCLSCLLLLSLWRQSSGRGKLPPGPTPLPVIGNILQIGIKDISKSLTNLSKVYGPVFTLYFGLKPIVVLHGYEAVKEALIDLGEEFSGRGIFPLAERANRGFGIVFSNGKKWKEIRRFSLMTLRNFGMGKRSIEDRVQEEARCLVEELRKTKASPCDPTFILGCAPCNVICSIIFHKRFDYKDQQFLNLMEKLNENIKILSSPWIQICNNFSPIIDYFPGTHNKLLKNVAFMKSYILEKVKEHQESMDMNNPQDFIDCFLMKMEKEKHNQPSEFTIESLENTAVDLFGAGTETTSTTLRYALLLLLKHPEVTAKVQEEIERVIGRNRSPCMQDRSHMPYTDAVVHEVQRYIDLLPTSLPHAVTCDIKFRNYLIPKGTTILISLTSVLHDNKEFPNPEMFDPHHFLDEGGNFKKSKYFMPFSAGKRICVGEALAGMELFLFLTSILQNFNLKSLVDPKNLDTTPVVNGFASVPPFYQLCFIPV
# Procedure, shortened: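 Turnover of Luciferin-H (100uM, KM) by 10nM human CYP2C9 was measured over 60 min at 37C with NADPH regeneration; inhibitors and some substrates reduce luminescence. Data normalized to sulphaphenazole 57uM.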
# [5] = molecular target: Cytochrome P450 3A4 (Homo sapiens) (UniProt P08684); assay: qHTS Assay for Inhibitors and Substrates of Cytochrome P450 3A4 (AID 884); note: potency is the fitted concentration of half-maximal effect; nearly all actives have a fitted effect of over 50% in size
# Cytochrome P450 3A4 (Homo sapiens), sequence (P08684 whole entry, looked up): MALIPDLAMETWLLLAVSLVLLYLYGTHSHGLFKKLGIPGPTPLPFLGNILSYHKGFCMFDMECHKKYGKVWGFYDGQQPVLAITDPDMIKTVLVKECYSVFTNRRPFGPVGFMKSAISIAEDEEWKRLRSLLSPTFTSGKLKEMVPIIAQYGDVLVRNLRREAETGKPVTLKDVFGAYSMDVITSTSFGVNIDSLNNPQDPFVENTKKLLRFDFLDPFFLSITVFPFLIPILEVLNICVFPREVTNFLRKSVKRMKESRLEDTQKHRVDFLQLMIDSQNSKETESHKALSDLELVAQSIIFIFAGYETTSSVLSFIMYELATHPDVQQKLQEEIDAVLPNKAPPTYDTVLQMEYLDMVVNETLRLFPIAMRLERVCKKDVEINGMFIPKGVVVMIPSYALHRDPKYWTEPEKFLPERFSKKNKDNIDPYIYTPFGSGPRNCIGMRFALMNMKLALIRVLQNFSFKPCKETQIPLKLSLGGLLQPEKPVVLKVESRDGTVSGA
# Procedure, shortened: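 Luminescent readout of luciferin produced by CYP3A4 (20 nM) dealkylation of Luciferin-PPXE, 25 uM (its KM). NADPH-driven reaction ran 60 min at RT after 10 min compound preincubation; data scaled to 57 uM ketoconazole as 100% inhibition.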
# [6] = molecular target: Cytochrome P450 3A4 (Homo sapiens) (UniProt P08684); assay: qHTS Assay for Activators of Cytochrome P450 3A4 (AID 885); note: nearly all actives have a fitted effect of over 65% in size
# Procedure, shortened: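 CYP3A4 activity: Luciferin-PPXE O-dealkylation, 25uM substrate, 200mM KPO4, RT throughout. Read-out is luciferase luminescence; higher values reflect activation.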
# [7] = molecular target: Cytochrome P450 2C19 (Homo sapiens) (UniProt P33261); assay: qHTS Assay for Inhibitors and Substrates of Cytochrome P450 2C19 (AID 899); note: potency is the fitted concentration of half-maximal effect; nearly all actives have a fitted effect of over 60% in size
# Cytochrome P450 2C19 (Homo sapiens), sequence (P33261 whole entry, looked up): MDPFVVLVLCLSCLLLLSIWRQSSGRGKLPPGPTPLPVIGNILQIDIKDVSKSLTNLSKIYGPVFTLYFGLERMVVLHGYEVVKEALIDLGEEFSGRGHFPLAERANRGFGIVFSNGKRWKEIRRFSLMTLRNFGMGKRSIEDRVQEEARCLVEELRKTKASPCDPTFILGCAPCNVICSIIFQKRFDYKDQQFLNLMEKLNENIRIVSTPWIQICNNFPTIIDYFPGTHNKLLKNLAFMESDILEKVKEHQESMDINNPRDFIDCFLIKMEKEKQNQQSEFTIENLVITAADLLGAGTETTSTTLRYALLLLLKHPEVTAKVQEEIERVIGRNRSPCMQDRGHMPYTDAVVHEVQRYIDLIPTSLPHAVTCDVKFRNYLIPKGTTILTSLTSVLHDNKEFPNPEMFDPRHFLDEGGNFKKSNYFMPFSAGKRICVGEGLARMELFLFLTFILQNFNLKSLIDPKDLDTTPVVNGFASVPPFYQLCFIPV
# Procedure, shortened: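 Reactions contain 5nM enzyme, 10uM Luciferin-H EGE (KM) and 50mM KPO4; compound preincubates 10 min at 37C, NADPH regeneration starts turnover for 60 min. Luminescence after detection reagent gives activity.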
# [8] = molecular target: ATP-dependent 6-phosphofructokinase (Trypanosoma brucei brucei) (UniProt O15648); assay: qHTS Assay to Find Inhibitors of T. brucei phosphofructokinase: hit validation (AID 492961);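 note: luminescence reports ADP formed as PFK phosphorylates fructose-6-phosphate with ATP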
# ATP-dependent 6-phosphofructokinase (Trypanosoma brucei brucei), sequence (O15648 whole entry, looked up): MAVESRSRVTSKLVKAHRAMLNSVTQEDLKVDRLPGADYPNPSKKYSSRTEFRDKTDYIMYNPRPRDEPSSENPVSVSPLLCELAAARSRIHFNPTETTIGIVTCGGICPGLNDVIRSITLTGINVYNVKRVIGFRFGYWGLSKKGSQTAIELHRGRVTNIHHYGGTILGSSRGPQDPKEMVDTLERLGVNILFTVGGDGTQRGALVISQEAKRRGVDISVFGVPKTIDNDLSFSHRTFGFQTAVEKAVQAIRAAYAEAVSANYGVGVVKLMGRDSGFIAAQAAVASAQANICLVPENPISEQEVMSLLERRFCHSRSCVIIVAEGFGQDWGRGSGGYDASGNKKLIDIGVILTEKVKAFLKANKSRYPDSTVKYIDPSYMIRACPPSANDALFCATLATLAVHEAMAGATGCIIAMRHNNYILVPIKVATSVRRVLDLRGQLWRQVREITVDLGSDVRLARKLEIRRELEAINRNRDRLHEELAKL
# Procedure, shortened: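 Measures ADP output of PFK (1.25 nM) at 0.1 mM ATP, 0.5 mM F6P, pH 8.0 TEA buffer with 5 mM MgCl2. No-enzyme wells define full inhibition; uninhibited enzyme wells define zero.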
# [9] = molecular target: Ubiquitin carboxyl-terminal hydrolase 1 (Homo sapiens) (UniProt O94782); assay: Inhibitors of USP1/UAF1: Pilot qHTS (AID 504865);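 note: rhodamine fluorescence freed from ubiquitin-rhodamine substrate followed over time; top concentration of the series differs between compounds; nearly all actives have a fitted effect of over 35% in size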
# Ubiquitin carboxyl-terminal hydrolase 1 (Homo sapiens), sequence (O94782 whole entry, looked up): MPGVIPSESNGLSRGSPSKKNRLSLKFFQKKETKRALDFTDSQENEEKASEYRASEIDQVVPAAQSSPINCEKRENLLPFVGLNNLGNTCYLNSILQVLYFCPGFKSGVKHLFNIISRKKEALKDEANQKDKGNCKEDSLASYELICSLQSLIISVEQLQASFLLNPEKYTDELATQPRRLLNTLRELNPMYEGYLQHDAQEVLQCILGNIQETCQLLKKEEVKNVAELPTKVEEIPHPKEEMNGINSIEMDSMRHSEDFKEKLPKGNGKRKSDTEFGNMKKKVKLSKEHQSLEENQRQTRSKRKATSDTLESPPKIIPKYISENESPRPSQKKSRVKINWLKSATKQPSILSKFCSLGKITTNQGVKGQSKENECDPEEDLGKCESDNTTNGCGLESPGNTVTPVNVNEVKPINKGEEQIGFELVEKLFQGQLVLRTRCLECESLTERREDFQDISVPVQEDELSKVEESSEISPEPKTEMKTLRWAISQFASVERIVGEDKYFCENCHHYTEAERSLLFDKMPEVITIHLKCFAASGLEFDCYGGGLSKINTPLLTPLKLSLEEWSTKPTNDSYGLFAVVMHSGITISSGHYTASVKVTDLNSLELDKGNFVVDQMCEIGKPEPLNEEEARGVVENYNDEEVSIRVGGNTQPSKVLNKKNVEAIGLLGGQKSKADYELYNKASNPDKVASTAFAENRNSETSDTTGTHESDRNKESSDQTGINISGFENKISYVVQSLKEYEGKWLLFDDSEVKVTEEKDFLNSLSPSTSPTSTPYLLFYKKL
# Procedure, shortened: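 Kinetic fluorescence assay: 1nM USP1/UAF1, 15 min compound preincubation, then 150nM Ub-Rho; 480/540 nm.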
# [10] = molecular target: Luciferin 4-monooxygenase (Photinus pyralis) (UniProt P08659); assay: Biochemical firefly luciferase enzyme assay for NPC (AID 624030);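 note: purified P. pyralis luciferase at 10 nM with luciferin and ATP substrate; nearly all actives have a fitted effect of over 70% in size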
# Luciferin 4-monooxygenase (Photinus pyralis), sequence (P08659 whole entry, looked up): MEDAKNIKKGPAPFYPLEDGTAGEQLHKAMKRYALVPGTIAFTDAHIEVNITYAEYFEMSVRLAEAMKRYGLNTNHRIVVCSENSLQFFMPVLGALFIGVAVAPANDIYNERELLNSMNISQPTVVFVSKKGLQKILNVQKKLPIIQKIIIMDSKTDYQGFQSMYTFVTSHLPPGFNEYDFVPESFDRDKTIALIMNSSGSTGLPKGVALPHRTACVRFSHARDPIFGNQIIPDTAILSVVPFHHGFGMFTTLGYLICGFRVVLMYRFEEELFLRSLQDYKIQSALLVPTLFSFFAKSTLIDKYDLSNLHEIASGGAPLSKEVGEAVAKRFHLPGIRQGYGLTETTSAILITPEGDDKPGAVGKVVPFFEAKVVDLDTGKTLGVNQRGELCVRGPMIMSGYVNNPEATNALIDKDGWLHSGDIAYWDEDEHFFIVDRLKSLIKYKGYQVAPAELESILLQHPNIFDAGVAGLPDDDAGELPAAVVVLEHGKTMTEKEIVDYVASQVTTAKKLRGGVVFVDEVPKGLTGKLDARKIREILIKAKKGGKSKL
# Procedure, shortened: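 Direct inhibition of firefly luciferase enzyme (10 nM final, 50 mM Tris Acetate) assessed by luminescence within 5 minutes. Percent activity scaled between DMSO and PTC124 positive control, with concentration-effect curves classified by fit quality and response.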
# [11] = S16 Schwann cell viability assay (CellTiter-Glo assay) (AID 624031);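 note: native untransfected S16 rat Schwann cells; cellular ATP luminescence as a viability measure; nearly all actives have a fitted effect of over 70% in size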
# Procedure, shortened: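 Following overnight culture in 10% FBS DMEM, parental S16 rat Schwann cells are dosed for 24 h at 37 °C. Viability is read as CellTiter-Glo luminescence and expressed as % activity relative to DMSO (0%) and no-cell wells.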
# [12] = S16 Schwann cell PMP22 intronic element firefly luciferase assay (AID 624032); note: nearly all actives have a fitted effect of over 30% in size
# Procedure, shortened: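 Luciferase reporter of PMP22 intronic-element expression in stably transfected S16 rat Schwann cells, read by ONE-Glo luminescence after 24 h compound exposure at 37 C. Activity scaled between DMSO (0%) and positive-control PTC124; concentration-effect curves quality-classified.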
# [13] = P-glycoprotein substrates identified in KB-3-1 adenocarcinoma cell line, qHTS therapeutic library screen (AID 1346986); note: nearly all actives have a fitted effect of over 60% in size
# Procedure, shortened: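 Dose-response cytotoxicity, KB-3-1 vs P-gp-high KB-8-5-11, no colchicine in assay medium. Read: CellTiter-Glo at 72 h.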
# [14] = P-glycoprotein substrates identified in KB-8-5-11 adenocarcinoma cell line, qHTS therapeutic library screen (AID 1346987); note: nearly all actives have a fitted effect of over 65% in size
# Procedure, shortened: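 In this qHTS, P-gp-rich KB-8-5-11 cells received library compounds across a concentration range. Viability was quantified by luminescence after 72 h at 37 degree C.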
# [15] = Primary qHTS for inhibitors of SARS-S pseudo-typed particle cell entry (AID 1479145; calls by dose curve; note: nearly all actives have a fitted effect of over 45% in size)
# [16] = Primary qHTS for Huh7 cytotoxicity: counterscreen for inhibitors of MERS-S pseudotyped particle cell entry (AID 1479147; calls by dose curve); settings: outcome: dose series up to 57.1 µM unless noted
# [17] = Primary qHTS for inhibitors of MERS-S pseudo-typed particle cell entry (AID 1479149; calls by dose curve; note: nearly all actives have a fitted effect of over 60% in size)
# [18] = Cytotoxicity counterscreen for inhibitors of SARS-CoV-2 cell entry (AID 1645845; calls by dose curve; note: nearly all actives have a fitted effect of over 50% in size)
# Procedure, shortened: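 ATP-content luminescence (ATPLite 1step, 15 min RT) read after 48 h compound exposure of Expi293F cells stably expressing human ACE2; normalized to cells-only wells and media-only wells.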
# [19] = Primary qHTS to identify inhibitors of SARS-CoV-2 cell entry (AID 1645846; calls by dose curve; note: nearly all actives have a fitted effect of over 45% in size); settings: activity change, negative = inhibition: at 57.1 µM (top of the series) unless noted
# Procedure, shortened: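 Data are normalized to wells receiving SARS-CoV-2-S pseudoparticles and those given bald particles. Entry signal was luciferase luminescence in stable hACE2 Expi293F cells, 48 hr post-infection, after 1 hr compound pretreatment.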
# [20] = Primary qHTS for inhibitors of nuclear receptor binding SET domain protein 2 (NSD2) in an isogenic RCH-ACV NSD2 p.E1099K mutant (9B) (AID 1645876); note: nearly all actives have a fitted effect of over 70% in size
# [21] = Primary qHTS for inhibitors of nuclear receptor binding SET domain protein 2 (NSD2) in an RCH-ACV wild type WT cells (2C) (AID 1645877); note: nearly all actives have a fitted effect of over 70% in size
# [22] = molecular target: Glutathione peroxidase 1 (Homo sapiens) (UniProt P07203); assay: Primary qHTS Assay for Inhibitors of Recombinant Selenoprotein Glutathione Peroxidase 1 (GPX1) (AID 1845191); note: nearly all actives have a fitted effect of over 65% in size
# Glutathione peroxidase 1 (Homo sapiens), sequence (P07203 whole entry, looked up): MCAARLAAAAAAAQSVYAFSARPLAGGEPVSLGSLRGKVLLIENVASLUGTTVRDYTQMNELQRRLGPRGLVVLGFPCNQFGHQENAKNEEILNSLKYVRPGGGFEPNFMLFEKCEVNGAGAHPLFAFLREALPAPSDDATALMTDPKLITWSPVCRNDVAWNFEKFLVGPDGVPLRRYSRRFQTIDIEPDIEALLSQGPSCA
# Procedure, shortened: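 NADPH consumption tracked by fluorescence at 340/450 nm between t=0 and t=15 min, room temperature. Final mix: 10 nM GPX1, 100 nM glutathione reductase, 1 mM GSH, 0.5 mM NADPH, 0.5 mM cumene hydroperoxide, 0.01% BSA; 30 min compound–enzyme preincubation.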
# [23] = molecular target: Phospholipid hydroperoxide glutathione peroxidase GPX4 (Homo sapiens) (UniProt P36969); assay: Primary qHTS Assay for Inhibitors of Recombinant Selenoprotein Glutathione Peroxidase 4 (GPX4) (AID 1845192); note: nearly all actives have a fitted effect of over 65% in size
# Phospholipid hydroperoxide glutathione peroxidase GPX4 (Homo sapiens), sequence (P36969 whole entry, looked up): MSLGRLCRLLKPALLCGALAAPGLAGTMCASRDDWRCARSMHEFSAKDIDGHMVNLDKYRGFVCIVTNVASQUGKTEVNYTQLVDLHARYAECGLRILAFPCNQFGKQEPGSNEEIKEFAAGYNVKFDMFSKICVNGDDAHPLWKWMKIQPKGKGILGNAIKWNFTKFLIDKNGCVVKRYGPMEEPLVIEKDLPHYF
# Procedure, shortened: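 NADPH consumption followed by fluorescence at 340/450 nm, t=0 and after 15 min at room temperature. Reaction started with cumene hydroperoxide (0.5 mM final) after 30 min compound–GPX4 preincubation; final 200 nM GPX4, 100 nM GR, 1 mM GSH, 0.5 mM NADPH.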
# [24] = test system: 3D7; assay: qHTS profiling for inhibitors of Plasmodium falciparum proliferation (AID 504749); note: nearly all actives have a fitted effect of over 60% in size; note: potency is the fitted concentration of half-maximal effect; settings: P. falciparum in erythrocytes, SYBR Green DNA, 72 h; series mostly up to 28.7 µM
# Procedure, shortened: (§1)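 In a 72 h erythrocytic culture (37 C, humidified, 5% CO2) at 2.5% hematocrit and 0.3% starting parasitemia, compounds were tested; SYBR Green I in detergent lysis buffer stained parasite DNA overnight.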
# [25] = test system: 7G8; assay: as above; settings: P. falciparum in erythrocytes, SYBR Green DNA, 72 h; series mostly up to 28.7 µM
# Procedure, shortened: as §1
# [26] = test system: AS120; assay: as above; settings: P. falciparum in erythrocytes, SYBR Green DNA, 72 h; series mostly up to 28.7 µM
# Procedure, shortened: as §1
# [27] = test system: C2A; assay: as above; settings: P. falciparum in erythrocytes, SYBR Green DNA, 72 h; series mostly up to 28.7 µM
# Procedure, shortened: as §1
# [28] = test system: CP191; assay: as above; settings: P. falciparum in erythrocytes, SYBR Green DNA, 72 h; series mostly up to 28.7 µM
# Procedure, shortened: as §1
# [29] = test system: CP192; assay: as above; settings: P. falciparum in erythrocytes, SYBR Green DNA, 72 h; series mostly up to 28.7 µM
# Procedure, shortened: as §1
# [30] = test system: CP237; assay: as above; settings: P. falciparum in erythrocytes, SYBR Green DNA, 72 h; series mostly up to 28.7 µM
# Procedure, shortened: as §1
# [31] = test system: CP256; assay: as above; settings: P. falciparum in erythrocytes, SYBR Green DNA, 72 h; series mostly up to 28.7 µM
# Procedure, shortened: as §1
# [32] = test system: CP262; assay: as above; settings: P. falciparum in erythrocytes, SYBR Green DNA, 72 h; series mostly up to 28.7 µM
# Procedure, shortened: as §1
# [33] = test system: CP269; assay: as above; settings: P. falciparum in erythrocytes, SYBR Green DNA, 72 h; series mostly up to 28.7 µM
# Procedure, shortened: as §1
# [34] = test system: CP297; assay: as above; settings: P. falciparum in erythrocytes, SYBR Green DNA, 72 h; series mostly up to 28.7 µM
# Procedure, shortened: as §1
# [35] = test system: CP315; assay: as above; settings: P. falciparum in erythrocytes, SYBR Green DNA, 72 h; series mostly up to 28.7 µM
# Procedure, shortened: as §1
# [36] = test system: Dd2; assay: as above; settings: P. falciparum in erythrocytes, SYBR Green DNA, 72 h; series mostly up to 28.7 µM
# Procedure, shortened: as §1
# [37] = test system: GB4; assay: as above; settings: P. falciparum in erythrocytes, SYBR Green DNA, 72 h; series mostly up to 28.7 µM
# Procedure, shortened: as §1
# [38] = test system: ICS; assay: as above; settings: P. falciparum in erythrocytes, SYBR Green DNA, 72 h; series mostly up to 28.7 µM
# Procedure, shortened: as §1
# [39] = test system: JCK; assay: as above; settings: P. falciparum in erythrocytes, SYBR Green DNA, 72 h; series mostly up to 28.7 µM
# Procedure, shortened: as §1
# [40] = test system: PC49; assay: as above; settings: P. falciparum in erythrocytes, SYBR Green DNA, 72 h; series mostly up to 28.7 µM
# Procedure, shortened: as §1
# [41] = test system: TAB113; assay: as above; settings: P. falciparum in erythrocytes, SYBR Green DNA, 72 h; series mostly up to 28.7 µM
# Procedure, shortened: as §1
# [42] = test system: TAB165; assay: as above; settings: P. falciparum in erythrocytes, SYBR Green DNA, 72 h; series mostly up to 28.7 µM
# Procedure, shortened: as §1
# [43] = test system: W2; assay: as above; settings: P. falciparum in erythrocytes, SYBR Green DNA, 72 h; series mostly up to 28.7 µM
# Procedure, shortened: as §1
smiles,measurement,setting,value
Cc1cccc([C@H](C)c2cnc[nH]2)c1C,Potency,[1],158 nM (active)
same,Potency,[2],> 46 µM
same,outcome,[3],inactive
same,Potency,[4],199 nM (active)
same,Potency,[5],158 nM (active)
same,Potency,[6],inactive
same,Potency,[7],5.01 µM (active)
same,Potency,[8],inactive
same,Potency,[9],inactive
same,Potency,[10],inactive
same,Potency,[11],inactive
same,Potency,[12],inactive
same,Potency,[13],inactive
same,Potency,[14],inactive
same,Potency,[15],inactive
same,outcome,[16],inactive
same,Potency,[17],inactive
same,Potency,[18],inactive
same,Potency,[19],inactive
same,Potency,[20],inactive
same,Potency,[21],inactive
same,Potency,[22],inactive
same,Potency,[23],inactive
same,Potency,[24],inactive
same,Potency,[25],7.94 µM (active)
same,Potency,[26],inactive
same,Potency,[27],inactive
same,Potency,[28],7.08 µM (active)
same,Potency,[29],inactive
same,Potency,[30],11.2 µM (active)
same,Potency,[31],7.08 µM (active)
same,Potency,[32],inactive
same,Potency,[33],inactive
same,Potency,[34],10.7 µM (active)
same,Potency,[35],inactive
same,Potency,[36],11.2 µM (active)
same,Potency,[37],8.49 µM (active)
same,Potency,[38],12.6 µM (active)
same,Potency,[39],inactive
same,Potency,[40],inactive
same,Potency,[41],inactive
same,Potency,[42],4.47 µM (active)
same,Potency,[43],10.7 µM (active)
